Assay [1] has as its system CP191. The experiment in a line: qHTS profiling for inhibitors of Plasmodium falciparum proliferation (AID 504749). Note: nearly all actives have a fitted effect of over 60% in size. Note: potency is the fitted concentration of half-maximal effect. Particulars: P. falciparum in erythrocytes, SYBR Green DNA, 72 h; series mostly up to 28.7 µM. Put shortly:
(§1)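 SYBR Green fluorescence of parasite DNA, read after lysis and overnight dark incubation, measured growth over 72 h in erythrocyte culture at 0.3% parasitemia and 2.5% hematocrit. Data normalised to DMSO and 0.29 uM artemisinin, with plate-drift correction.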
A general note: In qHTS, concentration-response curves come from the screen itself.

Assay [2] concerns CP217. The assay is described as above. Particulars: P. falciparum in erythrocytes, SYBR Green DNA, 72 h; series mostly up to 28.7 µM. An outline of the steps: as §1
The subject of assay [3] is CP237. The assay is described as above. Conditions: P. falciparum in erythrocytes, SYBR Green DNA, 72 h; series mostly up to 28.7 µM. An outline of the steps:
as §1

Assay [4] concerns CP252. Described as above. Conditions: P. falciparum in erythrocytes, SYBR Green DNA, 72 h; series mostly up to 12.8 µM. An outline of the steps:
as §1

The subject of assay [5] is CP256. Described as above. Particulars: P. falciparum in erythrocytes, SYBR Green DNA, 72 h; series mostly up to 28.7 µM. Put shortly: as §1
Assay [6] relates to CP286. Described as above. Conditions: P. falciparum in erythrocytes, SYBR Green DNA, 72 h; series mostly up to 28.7 µM. An outline of the steps:
as §1

Assay [7] concerns CP297. The assay is described as above. Conditions: P. falciparum in erythrocytes, SYBR Green DNA, 72 h; series mostly up to 28.7 µM. An outline of the steps: as §1
Assay [8] concerns CP335. Described as above. Particulars: P. falciparum in erythrocytes, SYBR Green DNA, 72 h; series mostly up to 12.8 µM. An outline of the steps: as §1
In assay [9] the test system is HB3. The assay is described as above. Conditions: P. falciparum in erythrocytes, SYBR Green DNA, 72 h; series mostly up to 28.7 µM. Put shortly: as §1
Assay [10] has as its system N140. The assay is described as above. Particulars: P. falciparum in erythrocytes, SYBR Green DNA, 72 h; series mostly up to 28.7 µM. Put shortly: as §1
The test system of assay [11] is PAD. The description is as above. Particulars: P. falciparum in erythrocytes, SYBR Green DNA, 72 h; series mostly up to 28.7 µM. Put shortly: as §1
Assay [12] has as its system PC15. The assay is described as above. Conditions: P. falciparum in erythrocytes, SYBR Green DNA, 72 h; series mostly up to 28.7 µM. An outline of the steps: as §1
For assay [13], the system named is SC27B. The description is as above. Conditions: P. falciparum in erythrocytes, SYBR Green DNA, 72 h; series mostly up to 28.7 µM. An outline of the steps: as §1
The nature of assay [14]: S16 Schwann cell PMP22 intronic element beta-lactamase assay (AID 624044; calls by dose curve; note: nearly all actives have a fitted effect of over 15% in size). Particulars: S16 rat Schwann cells, PMP22 element beta-lactamase FRET, 24 h; ratio activity, negative = inhibition: at 38.3 µM (top of the series) unless noted. Put shortly: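 Beta-lactamase reporter under a PMP22 intronic regulatory element in stable S16 rat Schwann cells; 24 h compound exposure. 460 nm blue signal normalized between DMSO (0%) and potassium clavulanate, with 535 nm FRET tracking viability; curves classed by r2 and response.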

For assay [15], the system named is CP194. The experiment in a line: qHTS profiling for inhibitors of Plasmodium falciparum proliferation (AID 504749). Note: nearly all actives have a fitted effect of over 60% in size. Note: potency is the fitted concentration of half-maximal effect. Conditions: P. falciparum in erythrocytes, SYBR Green DNA, 72 h; series mostly up to 28.7 µM. An outline of the steps:
as §1

Assay [16] deals with CP201. Described as above. Particulars: P. falciparum in erythrocytes, SYBR Green DNA, 72 h; series mostly up to 28.7 µM. An outline of the steps: as §1
Assay [17] deals with CP266. The assay is described as above. Conditions: P. falciparum in erythrocytes, SYBR Green DNA, 72 h; series mostly up to 12.8 µM. An outline of the steps: as §1
The test system of assay [18] is CP315. The description is as above. Conditions: P. falciparum in erythrocytes, SYBR Green DNA, 72 h; series mostly up to 28.7 µM. Put shortly:
as §1

Assay [19] relates to CP325. Described as above. Particulars: P. falciparum in erythrocytes, SYBR Green DNA, 72 h; series mostly up to 28.7 µM. An outline of the steps: as §1
For assay [20], the system named is GB4. The assay is described as above. Particulars: P. falciparum in erythrocytes, SYBR Green DNA, 72 h; series mostly up to 28.7 µM. Put shortly: as §1

Inconclusive results are not listed. The source made the active and inactive calls. Unless noted, calls come from the whole dose curve; as a rule, active = well fitted inhibition curve with a large enough effect; inconclusive = small, poorly fitted or top-dose-only effect; inactive = flat fitted curve, though single readings scatter.

Turning to `C[C@]12CC[C@H](O)CC1=CCC1C2CC[C@]2(C)C(=O)CC[C@@H]12` (stereo partly specified), the Potency result in [1], in assay [2], in assay [3], in assay [4], in assay [5] and in assay [6] was “inactive” in each case. Further, the Potency result in assay [8], in assay [9], in assay [10], in assay [11], in assay [12] and in [13] was “inactive” throughout. In addition, the Potency in assay [7] was 19 µM (active).
With `ClC1=C(Cl)C2(Cl)C3C4CC(C5OC45)C3C1(Cl)C2(Cl)Cl` (stereo unspecified), the Potency result in assay [14], in assay [1], in assay [15], in assay [16], in assay [2] and in assay [3] was “inactive” in each case. Moreover, the Potency entry in [4], in [5], in assay [17], in assay [18], in assay [19] and in assay [20] was “inactive” in each case. Also, the Potency result in assay [9], in assay [10], in [11], in [12] and in assay [13] was “inactive” throughout.
For the molecule `C[N+]1([O-])[C@@H]2CC(OC(=O)[C@@H](CO)c3ccccc3)C[C@@H]1[C@H]1O[C@H]12` (stereo partly specified), the Potency entry in assay [14], in assay [1], in [15], in assay [16], in [2] and in assay [3] was “inactive” in each case. The Potency entry in assay [4], in assay [5], in [17], in assay [6], in [7] and in assay [18] was “inactive” throughout. Further, the Potency entry in assay [19], in assay [8], in [20], in assay [9], in [10] and in [11] was “inactive” in each case. Also, the Potency result in assay [12] and in assay [13] was “inactive” each time.
As to `CC[C@@H]1[C@@H]2C[C@H]3[C@H]4N(C)c5ccccc5[C@@]45C[C@@H]([C@@H]2[C@@H]5O)N3[C@H]1O`, the Potency entry in assay [14], in assay [1], in assay [15], in [16], in assay [2] and in assay [4] was “inactive” throughout. Also, the Potency entry in assay [5], in [17], in assay [6], in assay [7], in assay [18] and in assay [19] was “inactive” throughout. Moreover, the Potency result in [8], in assay [20], in [9], in assay [10] and in assay [13] was “inactive” throughout.
Turning to `C[C@H](N)[C@@H](O)c1ccccc1`, the Potency entry in [14], in assay [1], in assay [15], in [16], in assay [2] and in assay [3] was “inactive” each time. Also, the Potency result in assay [4], in assay [5], in assay [17], in assay [6], in assay [7] and in [18] was “inactive” throughout. The Potency entry in [19], in [8], in assay [20], in [9], in assay [10] and in assay [11] was “inactive” each time. Further, the Potency entry in assay [12] and in [13] was “inactive” each time.
Take `CC[C@@]1(c2ccc(N)cc2)CCC(=O)NC1=O`: the Potency result in [1], in assay [15], in assay [16], in [2], in [3] and in assay [4] was “inactive” throughout. Moreover, the Potency result in assay [5], in [17], in [6], in assay [7], in assay [18] and in [19] was “inactive” in each case. Further, the Potency result in assay [8], in assay [20], in assay [9], in assay [10], in [11] and in [12] was “inactive” each time. Further, in assay [13], the Potency entry was “inactive”.
As to `CC1=C2[C@@H]3OC(=O)[C@@H](C)[C@@H]3CC[C@]2(C)C=CC1=O`, the Potency result in assay [14], in assay [15], in assay [16], in [3], in assay [17] and in assay [6] was “inactive” each time. Also, the Potency entry in assay [7], in [18], in assay [19], in assay [8], in [20] and in [9] was “inactive” in each case. For the same molecule, the Potency entry in assay [12] was “inactive”.
With `CCNC[C@H](O)c1cccc(O)c1`, the Potency result in assay [14], in [1], in assay [15], in assay [16], in [2] and in assay [3] was “inactive” in each case. In addition, the Potency entry in [4], in assay [5], in assay [17], in [6], in assay [18] and in assay [19] was “inactive” each time. For the same molecule, the Potency entry in [8], in [20], in assay [9], in assay [10], in assay [11] and in assay [12] was “inactive” in each case. Also, the Potency entry in assay [13] was “inactive”.
In the case of `C#CCN(C)[C@@H](C)Cc1ccccc1`, the Potency entry in assay [14], in assay [1], in [15], in [16], in [2] and in assay [3] was “inactive” each time. The Potency result in [4], in assay [5], in assay [17], in [6], in assay [7] and in [18] was “inactive” in each case. The Potency entry in assay [19], in assay [8], in assay [20], in assay [9], in assay [10] and in assay [11] was “inactive” each time. Moreover, the Potency result in assay [12] and in assay [13] was “inactive” in each case.
In the case of `C[N+]1(C)[C@@H]2CC[C@H]1CC(OC(=O)[C@@H](CO)c1ccccc1)C2` (stereo partly specified), the Potency entry in [14], in [1], in assay [15], in assay [16], in [2] and in [3] was “inactive” in each case. Besides, the Potency entry in assay [4], in assay [17], in assay [6], in assay [7], in assay [19] and in [8] was “inactive” in each case. Also, the Potency result in [20], in [9], in assay [10], in assay [11], in assay [12] and in assay [13] was “inactive” throughout.

For the origin of these results see PubChem BioAssay (NCATS).
